Bioassay records from PubChem BioAssay.
In the library only some 2.1% were active in any assay of this set; here they are far more common.
Ba/F3 V617F tox: lowers viability of Ba/F3 cells expressing EpoR and JAK2V617F; inhibition, % at 5.6 µM; 1.1% of 220,000 active; ATP luminescence;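 active means inhibition above the campaign mean plus 3 SD over all tested compounds, cut at about 24% in these data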;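 further: cytokine-independent growth of Ba/F3 cells driven by EpoR plus mutant JAK2; 0% = DMSO-treated cells and 100% = JAK inhibitor I control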
KLF5 inhibitor: inhibitors of KLF5 expression; DLD-1 KLF5 promoter-luciferase reporter, luminescence; inhibition, % at 5 µM; 0.23% of 290,000 active; AID 1700;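 active means inhibition above a per-plate limit of that plate's mean compound inhibition plus 3 SD, cut at about 60% in these data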;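 further: 0% = DMSO wells and 100% = LY294002 at 200 µM; higher means less KLF5 promoter-driven luciferase light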
aSyn UTR inh: 5' untranslated region of α-synuclein, MLPCN primary screen; AID 1813; 0.82% of 300,000 active; alpha-synuclein 5'UTR reporter, inhibitor activity; inhibition, % (tested at 7.5 µM); in the data active means inhibition above about 60%;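 further: H4 neuroglioblastoma cells stably carrying SNCA 5'UTR luciferase fusion; 0% = DMSO wells and 100% = positive control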
IEC-6 tox: kills IEC-6 intestinal cells in KLF5 counter-screen. IEC-6 cytotoxicity, luminescence viability. inhibition, % at 5 µM. 0.78% of 290,000 active. AID 1825;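 further: 0% = plate median of test compound wells and 100% = cytotoxic reference compound wells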
APP 5UTR inh: APP translation inhibition; SH-SY5Y APP 5'UTR-luciferase reporter, luminescence; inhibition, % at 2 µM; 0.82% of 190,000 active; AID 1285;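 active means inhibition above a set limit, derived from the sample mean plus 3 SD, cut at about 45% in these data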
BaF3 tox: reduces parental Ba/F3 cell viability, JAK2V617F counter-screen; CellTiter-Glo ATP luminescence; inhibition, % at 5.6 µM; 1.1% of 220,000 active; AID 1486;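 active means inhibition above a per-campaign cutoff, the mean inhibition of all tested compounds plus 3 SD, cut at about 27% in these data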;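 further: 0% = DMSO wells and 100% = JAK Inhibitor I control wells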
IEC-6 cytotox cf: IEC-6 cytotoxicity, confirmation assay | shares compounds with IEC-6 tox | IEC-6 rat intestinal epithelial viability, luminescence | inhibition, % at 5 µM | 63% of 1,900 active | AID 1907;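 further: 0% = vehicle and 100% = reference cytotoxic drug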
* marks the source's active call; other numbers are inactive results; / = no result given. Unless noted, no stated cut-off is given here; in the data, active means inhibition above about 22%; inactive means the rest.

SMILES	Ba/F3 V617F tox	KLF5 inhibitor	aSyn UTR inh	IEC-6 tox	APP 5UTR inh	BaF3 tox	IEC-6 cytotox cf
O=S(=O)(NC1c2cccc3cccc(c23)C1N1CCNCC1)c1ccc(Cl)cc1 (stereo unspecified)	6	10	4	36*	-13	11	8
Cn1cccc1/C=C1\SC(=Nc2ccccc2)NC1=O	76*	39	46	68*	/	72*	57*
COc1cccc(C2NC(=S)NC(C)=C2C(=O)c2ccccc2)c1OC (stereo unspecified)	84*	55	16	68*	78*	78*	50*
O=C(CN1C(=O)CSc2ncccc21)Nc1cccc(Cl)c1	/	-27	-25	7	/	/	/
CCOc1ccc2nc(-c3ccccc3)[nH]c2c1	71*	14	2	42*	-142	54*	30*
COC(=O)CCn1nnc(-c2cccs2)n1	-3	-2	10	-8	0	1	/
CC1(C)CC(N2CCCCC2)=CC(=[N+]2CCCCC2)C1	84*	-14	0	23*	8	68*	25*
O=C(Nc1ccccc1Cl)c1ccc([N+](=O)[O-])o1	/	-24	-139	47*	/	/	21
C#CC(=O)N(c1cc(OC)ccc1OC)C(C(=O)NC1CCCC1)c1cccs1 (stereo unspecified)	102*	32	25	101*	11	104*	95*
CC(=O)c1cccc(NS(=O)(=O)c2cc(-c3cnc(C4CC4)o3)ccc2C)c1	/	12	19	41*	/	/	31*
CC(C)C(NC(=O)c1ccco1)C(=O)OCC(=O)Nc1ccc(C(N)=O)cc1 (stereo unspecified)	-1	-26	0	-5	17	9	/
Cc1cc2nc(/C=C/c3cccnc3)[nH]c2cc1C	/	6	92*	88*	/	/	59*
Cc1ccc(CNC(=O)C(C)C2Sc3ccccc3NC2=O)cc1 (stereo unspecified)	-2	-30	19	-2	/	-2	/
CN(C)c1ccc(/C=C(/NC(=O)c2ccccc2Cl)C(=O)NCCN2CCOCC2)cc1	/	-17	1	-6	/	/	/
COc1ccc(/C=N/Nc2nc3ccccc3[nH]2)cc1OC	0	-14	-228	8	-42	0	/
O=C(Nc1ccc(F)cc1)Nc1ccc(N2CCCC2)c(S(=O)(=O)Nc2ccccc2Cl)c1	-5	10	11	5	9	1	/
CCCC(=O)Nc1nc2ccc(S(=O)(=O)N3CCCCC3)cc2s1	80*	49	27	54*	79*	79*	59*
CCOc1ccc(NC(=O)CCCc2cc(-c3ccc(OCC)cc3)on2)cc1	-3	-14	35	-4	16	4	/
Cc1nnc(N/N=C/c2cccc(OCc3ccc(Cl)c(Cl)c3)c2)n1N	5	-137	-83	98*	-36	6	4
O=C(Cn1nc(-c2ccccc2)ccc1=O)Nc1ccc(N2CCN(C(=O)c3cccs3)CC2)cc1	3	-17	20	5	-4	9	/
O=C(CCN1C(=O)c2ccccc2S1(=O)=O)N1CCN(c2cccc(Cl)c2)CC1	/	/	-10	/	/	/	/
COc1cc(/C=N/NC(=O)Cc2ccc(Br)cc2)cc(OC)c1O	-5	-9	2	-2	-12	-1	/
Cc1ccc(-n2nc3c(N4CCC(C(=O)NCc5ccccc5C)CC4)nnc(C)c3c2C)cc1	/	-11	45	10	/	/	/
COc1cc2cc(-c3ccc(O)cc3O)nc(C)c2cc1OC	/	10	-116	22*	/	/	16
Cc1ccc(C(=O)OCn2ncc(Cl)c(Cl)c2=O)cc1	39*	8	43	44*	92*	56*	56*
SMILES	Ba/F3 V617F tox	KLF5 inhibitor	aSyn UTR inh	IEC-6 tox	APP 5UTR inh	BaF3 tox	IEC-6 cytotox cf
CCOc1ccc(NC(=O)N(Cc2ccc(C)cc2)Cc2ccccn2)cc1	/	-1	3	-5	/	/	/
Oc1cccc(Nc2c3ccccc3nc3ccccc23)c1	/	-5	-81	35*	/	/	36*
COc1cc(OC)nc(-n2ncc(Br)c(Br)c2=O)n1	96*	-20	/	56*	94*	87*	70*
O=C(Nc1ccccc1)Nc1ccccc1C(=O)NCCCN1CCOCC1	-1	-21	23	-8	/	0	/
COc1cc(C(=O)Nc2ccc3c(c2)nc(C)n3C)cc(OC)c1OC	/	20	-92	30*	/	/	19
Cc1ccc(NS(=O)(=O)c2ccc(-c3cnc(C4CC4)o3)cc2)c(C)c1	/	59	77*	78*	/	/	55*
CCOC(=O)c1c(NC(=O)COC(=O)c2ccc(C)s2)sc2c1CC(C)(C)NC2(C)C	/	/	6	/	/	/	/
Cc1ccccc1-c1nnn(CC(=O)N(C)CC(=O)Nc2ccccc2C(F)(F)F)n1	/	/	-2	/	/	/	/
Cc1ccccc1NC(=O)CSc1nc2scc(C)c2c(=O)[nH]1	/	-16	-8	37*	/	/	21
CCCC(=O)NC(c1ccccc1)c1ccc2cccnc2c1O (stereo unspecified)	/	89*	65*	42*	/	/	66*
